Test [1] addresses T1, Ephrin type-A receptor 3 (Homo sapiens) (UniProt P29320).
T1 sequence (whole entry): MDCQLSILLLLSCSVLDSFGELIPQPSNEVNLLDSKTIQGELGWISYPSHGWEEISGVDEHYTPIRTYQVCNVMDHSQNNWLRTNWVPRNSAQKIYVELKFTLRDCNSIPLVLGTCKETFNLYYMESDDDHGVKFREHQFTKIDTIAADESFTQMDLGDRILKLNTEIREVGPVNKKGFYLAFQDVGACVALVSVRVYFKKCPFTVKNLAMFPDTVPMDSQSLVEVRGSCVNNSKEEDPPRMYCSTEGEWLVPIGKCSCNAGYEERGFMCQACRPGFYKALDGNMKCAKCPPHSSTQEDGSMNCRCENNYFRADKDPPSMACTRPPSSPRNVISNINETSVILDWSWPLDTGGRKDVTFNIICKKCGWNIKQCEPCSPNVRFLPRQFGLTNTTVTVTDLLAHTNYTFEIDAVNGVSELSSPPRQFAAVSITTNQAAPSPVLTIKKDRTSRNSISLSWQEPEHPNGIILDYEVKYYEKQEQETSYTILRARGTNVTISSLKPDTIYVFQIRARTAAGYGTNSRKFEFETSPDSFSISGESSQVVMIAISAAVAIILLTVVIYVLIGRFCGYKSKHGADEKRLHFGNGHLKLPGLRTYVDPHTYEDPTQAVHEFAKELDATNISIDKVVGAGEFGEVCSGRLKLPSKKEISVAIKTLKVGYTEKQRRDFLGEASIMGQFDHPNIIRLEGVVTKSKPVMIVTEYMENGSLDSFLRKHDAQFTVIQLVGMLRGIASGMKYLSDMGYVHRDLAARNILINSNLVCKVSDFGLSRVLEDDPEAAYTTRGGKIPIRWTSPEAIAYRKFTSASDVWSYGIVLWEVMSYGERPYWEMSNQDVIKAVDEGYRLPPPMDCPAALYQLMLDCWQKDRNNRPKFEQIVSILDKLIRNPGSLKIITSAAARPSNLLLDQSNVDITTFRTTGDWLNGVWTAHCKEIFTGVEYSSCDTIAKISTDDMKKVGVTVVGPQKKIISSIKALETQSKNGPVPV
The settings on record: at 10 µM.

Test [2] has as its target Receptor tyrosine-protein kinase erbB-4 (Homo sapiens) (UniProt Q15303). The note with it: at 10 µM.
Test [3] has as its target Ephrin type-A receptor 5 (Homo sapiens) (UniProt P54756). The settings on record: at 1 µM.
Test [4] shares this target. The settings on record: at 10 µM.
The target of test [5] is Ephrin type-A receptor 7 (Homo sapiens) (UniProt Q15375). The settings on record: at 10 µM.
Chain of Ephrin type-A receptor 7 (Homo sapiens) (Q15375 28-998 limits assumed): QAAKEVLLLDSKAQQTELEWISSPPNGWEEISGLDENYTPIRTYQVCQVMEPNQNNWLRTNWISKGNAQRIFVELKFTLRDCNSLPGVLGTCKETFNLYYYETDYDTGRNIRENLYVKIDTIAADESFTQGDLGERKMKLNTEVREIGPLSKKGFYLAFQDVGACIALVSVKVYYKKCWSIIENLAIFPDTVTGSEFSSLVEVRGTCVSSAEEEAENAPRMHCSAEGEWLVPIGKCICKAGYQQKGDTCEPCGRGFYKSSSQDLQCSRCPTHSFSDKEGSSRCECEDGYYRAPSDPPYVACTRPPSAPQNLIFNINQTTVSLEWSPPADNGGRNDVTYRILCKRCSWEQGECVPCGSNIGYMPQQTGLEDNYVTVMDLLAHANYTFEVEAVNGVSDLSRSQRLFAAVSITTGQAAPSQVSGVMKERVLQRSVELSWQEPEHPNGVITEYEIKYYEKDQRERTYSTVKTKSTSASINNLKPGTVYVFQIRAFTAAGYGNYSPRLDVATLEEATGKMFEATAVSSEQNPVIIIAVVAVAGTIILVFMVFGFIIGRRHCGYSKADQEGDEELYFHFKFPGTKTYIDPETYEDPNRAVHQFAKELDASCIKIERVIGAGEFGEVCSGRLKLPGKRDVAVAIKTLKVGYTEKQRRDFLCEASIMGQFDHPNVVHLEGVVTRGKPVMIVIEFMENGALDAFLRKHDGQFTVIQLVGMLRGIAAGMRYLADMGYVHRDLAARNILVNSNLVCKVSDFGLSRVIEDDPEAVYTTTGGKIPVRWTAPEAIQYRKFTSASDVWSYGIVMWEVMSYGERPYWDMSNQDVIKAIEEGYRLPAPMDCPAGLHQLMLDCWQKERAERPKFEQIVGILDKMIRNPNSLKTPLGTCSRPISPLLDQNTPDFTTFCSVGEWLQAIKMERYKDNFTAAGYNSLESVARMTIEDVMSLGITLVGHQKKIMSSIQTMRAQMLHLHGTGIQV
In test [6] the target is T2, Ephrin type-B receptor 3 (Homo sapiens) (UniProt P54753).
T2 sequence (whole entry): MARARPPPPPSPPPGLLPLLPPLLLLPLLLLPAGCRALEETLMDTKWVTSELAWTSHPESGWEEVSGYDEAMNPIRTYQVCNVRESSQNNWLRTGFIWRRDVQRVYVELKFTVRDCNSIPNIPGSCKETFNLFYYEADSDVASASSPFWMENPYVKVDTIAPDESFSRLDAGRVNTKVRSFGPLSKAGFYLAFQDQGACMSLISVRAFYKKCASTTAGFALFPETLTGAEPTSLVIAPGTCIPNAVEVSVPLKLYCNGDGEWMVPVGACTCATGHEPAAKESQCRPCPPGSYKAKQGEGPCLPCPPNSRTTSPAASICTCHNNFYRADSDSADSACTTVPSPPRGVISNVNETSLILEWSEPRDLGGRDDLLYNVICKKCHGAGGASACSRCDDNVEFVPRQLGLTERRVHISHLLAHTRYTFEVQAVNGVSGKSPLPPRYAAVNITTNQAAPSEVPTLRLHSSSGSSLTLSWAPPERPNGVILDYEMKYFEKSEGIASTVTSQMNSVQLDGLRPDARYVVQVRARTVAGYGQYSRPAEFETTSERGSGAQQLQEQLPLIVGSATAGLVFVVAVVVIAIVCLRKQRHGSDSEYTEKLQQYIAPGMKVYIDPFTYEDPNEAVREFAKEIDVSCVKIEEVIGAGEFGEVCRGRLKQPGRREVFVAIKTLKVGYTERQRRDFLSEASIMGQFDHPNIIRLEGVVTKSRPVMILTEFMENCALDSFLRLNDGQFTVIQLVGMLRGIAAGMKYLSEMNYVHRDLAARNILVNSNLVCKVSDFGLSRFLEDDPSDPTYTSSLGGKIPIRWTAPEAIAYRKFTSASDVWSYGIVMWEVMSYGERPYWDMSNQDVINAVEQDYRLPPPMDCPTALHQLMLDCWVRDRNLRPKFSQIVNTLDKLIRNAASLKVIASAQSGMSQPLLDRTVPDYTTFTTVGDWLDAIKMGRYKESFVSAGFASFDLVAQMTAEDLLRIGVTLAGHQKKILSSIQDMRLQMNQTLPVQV
The settings on record: at 1 µM.

For test [7], the target named is T2, Ephrin type-B receptor 3 (Homo sapiens). The settings on record: at 10 µM.
Test [8] has as its target T3, Ephrin type-B receptor 4 (Homo sapiens) (UniProt P54760).
T3 sequence (whole entry): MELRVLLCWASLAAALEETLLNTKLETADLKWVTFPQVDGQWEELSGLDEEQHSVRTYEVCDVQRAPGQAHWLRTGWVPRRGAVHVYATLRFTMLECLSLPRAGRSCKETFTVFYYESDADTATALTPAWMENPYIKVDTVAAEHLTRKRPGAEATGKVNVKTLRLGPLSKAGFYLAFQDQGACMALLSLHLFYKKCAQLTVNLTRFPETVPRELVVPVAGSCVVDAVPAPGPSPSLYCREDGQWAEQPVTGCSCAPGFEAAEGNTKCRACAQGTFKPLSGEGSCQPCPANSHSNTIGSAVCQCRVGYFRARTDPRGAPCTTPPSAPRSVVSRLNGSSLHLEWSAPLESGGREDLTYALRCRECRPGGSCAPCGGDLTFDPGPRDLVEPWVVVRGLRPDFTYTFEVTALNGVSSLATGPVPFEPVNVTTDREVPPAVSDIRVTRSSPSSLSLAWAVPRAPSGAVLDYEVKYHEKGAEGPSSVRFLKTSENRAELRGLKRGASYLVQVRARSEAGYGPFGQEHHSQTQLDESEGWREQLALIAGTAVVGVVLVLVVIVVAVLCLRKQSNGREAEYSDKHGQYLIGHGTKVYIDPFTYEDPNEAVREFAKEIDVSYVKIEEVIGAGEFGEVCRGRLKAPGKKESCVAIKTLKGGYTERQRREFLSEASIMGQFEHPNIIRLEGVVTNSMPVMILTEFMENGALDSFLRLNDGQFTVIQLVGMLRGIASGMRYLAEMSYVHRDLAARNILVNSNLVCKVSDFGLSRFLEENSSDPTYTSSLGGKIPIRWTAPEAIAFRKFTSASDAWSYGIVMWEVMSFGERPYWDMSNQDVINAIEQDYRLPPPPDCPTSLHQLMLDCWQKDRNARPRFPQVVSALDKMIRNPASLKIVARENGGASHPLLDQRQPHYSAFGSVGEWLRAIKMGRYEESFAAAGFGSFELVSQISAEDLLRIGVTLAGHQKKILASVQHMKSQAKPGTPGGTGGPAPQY
The settings on record: at 1 µM.

The target of test [9] is T3, Ephrin type-B receptor 4 (Homo sapiens). The settings on record: at 10 µM.
For test [10], the target named is Focal adhesion kinase 1 (Homo sapiens) (UniProt Q05397). The settings on record: at 1 µM.
Chain of Focal adhesion kinase 1 (Homo sapiens) (Q05397 2-1052 limits assumed): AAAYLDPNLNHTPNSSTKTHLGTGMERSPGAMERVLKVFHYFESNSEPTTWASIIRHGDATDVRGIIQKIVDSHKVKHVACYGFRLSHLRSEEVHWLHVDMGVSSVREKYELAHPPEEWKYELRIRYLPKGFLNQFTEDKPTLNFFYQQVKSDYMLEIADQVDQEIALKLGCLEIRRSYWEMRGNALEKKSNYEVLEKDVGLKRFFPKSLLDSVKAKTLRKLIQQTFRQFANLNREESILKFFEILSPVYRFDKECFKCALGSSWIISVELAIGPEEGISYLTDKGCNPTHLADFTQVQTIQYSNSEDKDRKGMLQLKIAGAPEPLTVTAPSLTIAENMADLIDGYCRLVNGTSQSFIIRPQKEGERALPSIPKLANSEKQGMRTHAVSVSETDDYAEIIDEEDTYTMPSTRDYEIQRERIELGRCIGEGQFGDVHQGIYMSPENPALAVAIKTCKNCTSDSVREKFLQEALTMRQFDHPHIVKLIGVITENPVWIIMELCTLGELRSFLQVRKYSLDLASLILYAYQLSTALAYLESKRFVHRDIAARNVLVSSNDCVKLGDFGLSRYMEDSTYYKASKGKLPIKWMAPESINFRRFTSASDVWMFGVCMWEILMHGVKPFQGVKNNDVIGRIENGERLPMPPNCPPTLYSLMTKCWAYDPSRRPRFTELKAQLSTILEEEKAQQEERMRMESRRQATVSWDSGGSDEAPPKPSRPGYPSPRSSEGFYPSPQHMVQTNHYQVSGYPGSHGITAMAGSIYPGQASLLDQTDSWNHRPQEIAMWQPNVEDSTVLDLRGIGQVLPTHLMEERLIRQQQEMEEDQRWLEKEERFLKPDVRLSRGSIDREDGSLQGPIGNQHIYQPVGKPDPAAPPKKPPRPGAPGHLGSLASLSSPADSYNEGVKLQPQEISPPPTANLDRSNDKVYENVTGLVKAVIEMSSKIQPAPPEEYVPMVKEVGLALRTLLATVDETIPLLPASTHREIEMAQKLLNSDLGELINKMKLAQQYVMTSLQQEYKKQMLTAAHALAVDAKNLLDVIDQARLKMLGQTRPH
Test [11] deals with Receptor tyrosine-protein kinase erbB-4 (Homo sapiens) (UniProt Q15303). The settings on record: at 1 µM.
Chain of Receptor tyrosine-protein kinase erbB-4 (Homo sapiens) (Q15303 whole entry): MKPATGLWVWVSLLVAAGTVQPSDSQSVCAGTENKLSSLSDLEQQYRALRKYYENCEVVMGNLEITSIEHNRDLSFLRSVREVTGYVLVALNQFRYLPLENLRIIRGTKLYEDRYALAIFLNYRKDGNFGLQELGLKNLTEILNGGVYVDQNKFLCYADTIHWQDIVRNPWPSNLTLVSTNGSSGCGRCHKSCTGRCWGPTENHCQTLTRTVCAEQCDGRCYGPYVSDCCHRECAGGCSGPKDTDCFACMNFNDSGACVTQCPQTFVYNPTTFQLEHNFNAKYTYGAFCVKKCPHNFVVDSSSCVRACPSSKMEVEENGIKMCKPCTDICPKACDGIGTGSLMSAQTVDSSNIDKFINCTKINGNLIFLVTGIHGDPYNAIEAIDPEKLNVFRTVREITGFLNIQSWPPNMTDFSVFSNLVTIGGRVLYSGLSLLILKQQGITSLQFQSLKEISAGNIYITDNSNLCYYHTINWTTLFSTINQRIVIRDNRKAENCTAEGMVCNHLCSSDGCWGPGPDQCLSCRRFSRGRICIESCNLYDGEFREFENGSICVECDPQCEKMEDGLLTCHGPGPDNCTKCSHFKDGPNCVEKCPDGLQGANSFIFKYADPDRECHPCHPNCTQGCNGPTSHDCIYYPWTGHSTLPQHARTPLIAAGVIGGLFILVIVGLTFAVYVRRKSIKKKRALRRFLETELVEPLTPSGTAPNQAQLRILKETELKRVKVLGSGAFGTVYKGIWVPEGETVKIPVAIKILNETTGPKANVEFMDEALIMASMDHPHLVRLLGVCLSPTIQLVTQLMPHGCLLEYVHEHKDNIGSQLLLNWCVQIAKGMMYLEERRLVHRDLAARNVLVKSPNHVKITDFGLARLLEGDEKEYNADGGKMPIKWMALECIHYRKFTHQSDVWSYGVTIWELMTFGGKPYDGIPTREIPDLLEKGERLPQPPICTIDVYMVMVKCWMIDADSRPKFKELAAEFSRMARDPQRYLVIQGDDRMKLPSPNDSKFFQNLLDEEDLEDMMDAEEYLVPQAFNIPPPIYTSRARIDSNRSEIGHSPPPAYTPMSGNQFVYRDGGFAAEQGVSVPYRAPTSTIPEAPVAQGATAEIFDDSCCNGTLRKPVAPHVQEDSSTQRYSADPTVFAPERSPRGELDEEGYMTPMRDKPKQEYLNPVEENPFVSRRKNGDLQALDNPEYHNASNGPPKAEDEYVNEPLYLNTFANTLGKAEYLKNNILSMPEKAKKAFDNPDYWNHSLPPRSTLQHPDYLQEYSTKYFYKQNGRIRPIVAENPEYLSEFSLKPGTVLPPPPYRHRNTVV

Chain of Ephrin type-A receptor 5 (Homo sapiens) (P54756 whole entry): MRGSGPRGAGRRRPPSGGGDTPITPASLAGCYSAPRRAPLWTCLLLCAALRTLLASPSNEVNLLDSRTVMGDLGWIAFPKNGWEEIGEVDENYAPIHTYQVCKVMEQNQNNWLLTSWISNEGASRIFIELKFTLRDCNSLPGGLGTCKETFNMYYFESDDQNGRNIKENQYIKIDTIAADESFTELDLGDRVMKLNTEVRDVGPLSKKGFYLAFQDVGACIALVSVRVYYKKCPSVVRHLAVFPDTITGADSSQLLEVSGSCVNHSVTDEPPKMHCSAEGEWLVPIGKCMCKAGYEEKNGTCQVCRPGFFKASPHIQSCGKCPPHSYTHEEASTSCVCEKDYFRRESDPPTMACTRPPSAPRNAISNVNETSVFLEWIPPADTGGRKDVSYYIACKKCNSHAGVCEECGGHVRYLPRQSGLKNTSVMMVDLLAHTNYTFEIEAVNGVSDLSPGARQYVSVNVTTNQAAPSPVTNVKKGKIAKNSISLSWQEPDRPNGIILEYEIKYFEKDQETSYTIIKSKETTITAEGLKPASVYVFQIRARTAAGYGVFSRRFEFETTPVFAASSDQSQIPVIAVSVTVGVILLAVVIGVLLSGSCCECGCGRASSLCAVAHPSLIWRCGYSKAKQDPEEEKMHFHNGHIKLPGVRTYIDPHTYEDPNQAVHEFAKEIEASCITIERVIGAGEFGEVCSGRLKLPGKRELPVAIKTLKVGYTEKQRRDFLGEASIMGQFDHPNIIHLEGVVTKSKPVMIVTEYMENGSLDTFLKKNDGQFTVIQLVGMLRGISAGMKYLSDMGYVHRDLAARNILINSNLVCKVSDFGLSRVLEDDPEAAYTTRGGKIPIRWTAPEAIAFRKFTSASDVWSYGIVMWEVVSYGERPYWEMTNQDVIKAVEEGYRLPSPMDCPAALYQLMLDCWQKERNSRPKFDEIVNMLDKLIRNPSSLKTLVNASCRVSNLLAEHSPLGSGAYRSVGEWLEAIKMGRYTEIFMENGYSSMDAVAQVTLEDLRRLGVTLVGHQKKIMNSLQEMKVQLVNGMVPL

As for `CC(C)N(CCC(=O)c1ccc2ccccc2c1)Cc1ccccc1`, the values for the residual activity in test [1] and in test [2] were 85% and 78%, respectively.
Take `NCCNc1ncc(C(N)=O)c(Nc2cccc(C(F)(F)F)c2)n1`: the residual activity in test [3] is 102%; in test [4], 74%; in test [5], 72%; in test [6] it was 113% (inactive); in test [7], 111%; in test [8], 102%. Moreover, the residual activity was 101% in test [9], 75% in test [2] and 64% in [10].
Consider `CCN1/C(=C/C(C)=O)Sc2ccc(OC)cc21`, for which the results for the residual activity in test [11] and in test [2] were 75% and 69%, respectively.

Values taken from ChEMBL document CHEMBL2218924, “A broad activity screen in support of a chemogenomic map for kinase signalling research and drug discovery” (Biochem J, 2013).
